Tg IFNy HTS: T. gondii growth inhibition with IFN-gamma, primary screen, cell-based; AID 1259416, 2018; activity change, negative = inhibition, % (concentration not given with the values); 69,000 compounds, 3.8% hits; Toxoplasma gondii growth in IFN-gamma-treated host cells; active compounds read low; in the data active means activity change below about -70%, passing the limit was not always enough;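 further: host cells are HeLa cells infected with Toxoplasma gondii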
Large screens that a line does not name were inactive; ! = not confirmed by another sample. The entries come from a sample that favours hits as a whole.

CCC1CN(Cc2cccc(CN3CCOCC3)c2)CCN1C(C)C (centres undefined)	none
Cc1ccsc1CCNC(=O)C1(Oc2cccnc2C)CCNCC1	none
COc1ccccc1-n1nnc(C(=O)N(C)Cc2nonc2C)c1C	none
Cc1cc(C)n(-c2cccc(CN3CC4CCCC(C3)C4(O)c3cccnc3)c2)n1 (centres undefined)	none
COCC(NC(=O)COc1c(C)ccc(C)c1C)c1ccccn1 (centres undefined)	none
COc1ccc(C(N)=O)cc1-c1ccc(S(C)(=O)=O)cc1	none
Cc1oc(-c2ccccc2)nc1Cn1nnc(C(=O)Nc2cccc(Cl)c2)c1C	none
COc1ccc(NC(=O)c2ccc(-c3ccc(-c4noc(C)n4)cc3C)cc2)cc1OCCN(C)C	Tg IFNy HTS -77!
Cc1ccsc1[C@@H]1CCN(C(=O)c2ccc(-n3cnnc3)cc2)C[C@H]1O	Tg IFNy HTS -81.1
CCOC(=O)COc1ccc(Br)cc1	none
O=C(Nc1cc(Cl)ccc1O)c1ccccc1CN1CCOCC1	none
Nc1nc2nc(C3CCCN(C(=O)c4cccnc4)C3)ccc2s1 (centres undefined)	none
CC(=O)N1C[C@H](NC(=O)c2cscn2)C2OCCCC21 (some centres undefined)	none
Cn1nc(CNc2ncccn2)c2c1CNCC2	none
COc1cc(OC(C)=O)c(-c2cc(OC(C)=O)c(OC)cc2OC(C)=O)cc1OC(C)=O	none
Cn1ccc(C(=O)N2CCC3(CCOCC3NS(C)(=O)=O)CC2)n1 (centres undefined)	none
CC(C)Oc1ccc(C2NC(=O)c3ccccc3O2)cc1 (centres undefined)	Tg IFNy HTS -97.8
N#C/C(=C1/SCC(c2ccccc2Cl)S1)n1ccnc1 (centres undefined)	none
O=C(O)/C=C/c1ccc(O)c(O)c1	none
Cc1ccc2[nH]cc(CCN3CC(C(=O)NCCc4ccc(F)cc4)CC3=O)c2c1 (centres undefined)	none
Cc1cc(F)ccc1NC(=O)c1c(O)c2ccccc2n(-c2ccccc2)c1=O	none
Cc1ccc(NC(=O)CC(=O)NC(C(=O)N(C)C)c2ccccc2)cc1 (centres undefined)	none
CN1CCC(n2cc(-c3ccnc(N)c3)c(-c3cccc(F)c3)n2)CC1	Tg IFNy HTS -97.1
Cc1ccc(-c2nc(Cn3nnc(-c4nc(-c5ccc(OCC(C)C)cc5)no4)c3C)c(C)o2)cc1	none
CCn1ncnc1-c1c(-c2ccccc2)ncn1CCNc1cccnc1	none
CCOc1ccc(C(=O)Nc2ccc(-c3nc(Cn4cccn4)c(C)o3)cc2)cc1	Tg IFNy HTS -99
O=C(c1ccn[nH]1)N1CC[C@H]2CN(Cc3cccc(Cl)c3)S(=O)(=O)[C@@H]2CC1	none
COc1ccc(CN2C[C@@H]3CCN(C(=O)c4ccno4)CC[C@H]3S2(=O)=O)cc1	none
COc1ccc(-c2ncnc3c2c(C(=O)NCC(F)(F)F)c2ccccn23)cc1	none
COc1cc(Cl)ccc1C(=O)NCC1CCCN(C)C1 (centres undefined)	none
Cc1ccc2[nH]c(=O)c(-c3nc(-c4ccc(F)c(F)c4)no3)c(O)c2c1	none
O=C(CCN1CCCO1)N1CCOc2c(O)cc(-c3cccnc3)cc2C1	none
Cc1cccc(NC(=O)COC(=O)c2cccnc2)c1C	none
Cc1csc(CN2C[C@H]3CCCO[C@H]3[C@H](N3CCCC3)C2)n1	none
O=c1[nH]cnc2c1ncn2[C@@H]1O[C@H](CO)[C@@H](O)[C@H]1O	none
COc1ccc(C(=O)c2sc(=S)n(-c3ccccc3)c2N)cc1	none
CCOC(=O)c1nc(Nc2ccc(F)c(Cl)c2)c2ccccc2n1	none
O=C(CCN1CCN2CCCCC2C1)N1c2ccccc2Sc2ccc(Cl)cc21 (centres undefined)	none
Cc1nc(C)n(CC(C)C(=O)Nc2nc(-c3ccc4c(c3)CCCO4)cs2)n1 (centres undefined)	none
Cc1cccc(-c2nnc(-c3nc(NCc4ccccc4)c4ccccc4n3)o2)c1	Tg IFNy HTS -107.2
Nc1cnc(-c2ccc(-c3ccn[nH]3)cc2)cn1	none
Cc1occc1C(=O)N1CC[C@@H]2[C@H](CO[C@H]2Cc2nnc(C3CC3)o2)C1	none
C[C@H](CO)N1C[C@H](C)[C@@H](CN(C)Cc2ccccc2)Oc2c(NC(=O)Cc3cn(C)c4ccccc34)cccc2C1=O	Tg IFNy HTS -93
Cc1ccc(-c2nnc(-c3nc(NCc4ccccc4F)c4ccccc4n3)o2)cc1	none
O=C(c1ccc(-c2ccc(O)cc2)nc1)N1CCC(CCc2ccccc2)CC1	none
COC(=O)Nc1nc2ccc(-c3n[nH]c(=O)c4ccccc34)cc2[nH]1	Tg IFNy HTS -102.5
Cc1c(S(=O)(=O)N2CCN(c3nsc4ccccc34)CC2)cnn1C(F)F	none
CC(=O)Nc1ccc(-c2nc(Cn3cc(C)cn3)c(C)o2)cc1	none
Cc1nn(-c2ccccc2)nc1C(=O)Oc1ccc(Cl)cc1	none
O=C(Cn1c(=O)cc(-c2nc(C3CC3)no2)c2ccccc21)NCc1ccc(F)cc1	none
Cc1onc(-c2ccccc2)c1CNC(=O)c1ccccc1	none
Cc1cc(C(F)(F)F)nc(CCNC(=O)c2c(O)cccc2O)n1	none
Cc1nn(C)cc1S(=O)(=O)N1CCC(c2ccn[nH]2)C1 (centres undefined)	none
OC1(c2cccc(C(F)(F)F)c2)CCN(Cc2ccco2)CC1	none
Cc1ccc(-c2nc(Cn3nnc(-c4nc(-c5ccc(OC(C)C)cc5)no4)c3C)c(C)o2)cc1	none
Cn1cnc(S(=O)(=O)N2CC[C@H](O)[C@@H]2Cc2cnn(C)c2)c1	none
CCOC(=O)c1sc2sc(C(=O)OCC)c(-c3ccco3)c2c1N	none
O=C(CSc1nnc(CNc2ccc(F)cc2)o1)N1CCc2ccccc2C1	Tg IFNy HTS -81
CC(=O)c1ccc(-c2cccs2)s1	none
Cc1cccc(-c2nnc(-c3nc(NCc4ccccc4C)c4ccccc4n3)o2)c1	Tg IFNy HTS -91.2
CN(C)c1cccc(C(=O)N2CCc3c([nH]c4ccccc34)C2c2ccccc2)c1 (centres undefined)	Tg IFNy HTS -111.3
Cc1cc2nc(C3CCN(C(=O)c4cc(-c5ccco5)on4)CC3)cc(C(F)(F)F)n2n1	none
Cc1cc(Nc2cc(C(F)(F)F)nc3c(Cl)cccc23)on1	Tg IFNy HTS -80.4
CCN1C(=O)CCC12CCC(NC(=O)c1ccc[nH]1)CC2 (centres undefined)	none
Cn1cc(CN2CCC3(CC2)CC(c2ccccc2)C(=O)N3)cn1 (centres undefined)	none
Cc1ccc(NC(=O)Cn2c(=O)cc(C(=O)N3CCOCC3)c3ccccc32)cc1F	none
CN1[C@H]2CC[C@@H]1CN(C(=O)c1ccc(-n3cnnc3)cc1)CC2	none
COc1ccc2[nH]c3c(c2c1)CCN(C(=O)c1ccc(C)cc1)C31C(=O)Nc2ccccc21 (centres undefined)	Tg IFNy HTS -97
COc1cc(-c2coc3cc(OC)c(OC)c(OC)c3c2=O)cc(OC)c1OC	none
CC1(C)C(=O)N=C2c3ccccc3C(=O)C(=O)C21 (centres undefined)	Tg IFNy HTS -87.9
CCCc1nc(NCc2cc(-c3ccccc3)n[nH]2)c2cnn(C)c2n1	Tg IFNy HTS -83
CN1C(=O)c2cc(NC(=O)Nc3cccc(C#N)c3)ccc2OC[C@H]2O[C@@H](CC(=O)NCc3ccc(Cl)cc3)CC[C@@H]21	none
CN1C(=O)c2cc(NC(=O)Cc3cccs3)ccc2OC[C@@H]2O[C@H](CC(=O)NCc3ccc(-c4ccccc4)cc3)CC[C@H]21	none
Cc1oc(-c2ccc(NC(=O)c3cccc(C#N)c3)cc2)nc1Cn1cccn1	none
CC(C)CNC(=O)C1=NOC2(CCN(C(=O)c3ccccn3)C2)C1 (centres undefined)	none
CS(=O)(=O)c1ccc(-c2ccc(C(=O)N3CCOCC3)o2)cc1	none
CCCN(Cc1cccnc1)Cc1cc(Cl)c(O)c(OC)c1	none
O=C(c1cccs1)N1CCN(CC2CC2)c2ncccc2C1	none
CC(C)NC(=O)Cn1c(=O)cc(-c2nc(C3CC3)no2)c2ccccc21	none
Cc1cnccc1N1CCCN(Cc2c(CO)cnc(C)c2O)CC1	none
Fc1cccc(CSc2nc(NC3CCCCC3)c3ccccc3n2)c1	Tg IFNy HTS -75.8

High-throughput results: PubChem, Broad Institute
